About 8,800 targets were measured; listed, in parts, are those with a hit and a random draw of the rest. About 0.5% of all pairs of compound and target were hits. Unmarked numbers belong to inactive results.
How the values were obtained:
Test in all cases: log2 fold change, soluble protein after heating vs DMSO (PISA); higher = thermal stabilisation; K562 lysate, 10 uM; active = over 0.2 and 3.5 SD of the protein, either way, in both replicates (recomputed)
lapatinib = compound: CS(=O)(=O)CCNCc1ccc(-c2ccc3ncnc(Nc4ccc(OCc5cccc(F)c5)c(Cl)c4)c3c2)o1 [lapatinib]
Method in brief: (§1)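 Values give the log-two fold change in thermal stability against solvent controls, from duplicates. Crude K562 extract at 1 mg/mL protein, made by dounce homogenisation in PBS pH 7.4 with 1 mM MgCl2, was treated with 10 μM compound for 30 min. After 3 min heating across 48°C-58°C, aliquots were pooled, adjusted to 0.5% NP-40 at 4°C and centrifuged at 21,000xg for 90 min. The supernatant was measured by TMTpro 16plex LC-MS/MS with channel sums equalised.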

pictilisib = compound: CS(=O)(=O)N1CCN(Cc2cc3nc(-c4cccc5[nH]ncc45)nc(N4CCOCC4)c3s2)CC1 [pictilisib]
Method in brief: as §1

crizotinib = compound: C[C@@H](Oc1cc(-c2cnn(C3CCNCC3)c2)cnc1N)c1c(Cl)ccc(F)c1Cl [crizotinib]
Method in brief: as §1

[1] = compound: C[C@H](C1=CC=C(C=C1)C(=O)NC2=C3C=CNC3=NC=C2)N
Method in brief: as §1

duvelisib = compound: C[C@H](Nc1ncnc2nc[nH]c12)c1cc2cccc(Cl)c2c(=O)n1-c1ccccc1 [duvelisib]
Method in brief: as §1

gandotinib = compound: Cc1cc(Nc2cc(CN3CCOCC3)c3nc(C)c(Cc4ccc(Cl)cc4F)n3n2)n[nH]1 [gandotinib]
Method in brief: as §1

tozasertib = compound: Cc1cc(Nc2cc(N3CCN(C)CC3)nc(Sc3ccc(NC(=O)C4CC4)cc3)n2)n[nH]1 [tozasertib]
Method in brief: as §1

doramapimod = compound: Cc1ccc(-n2nc(C(C)(C)C)cc2NC(=O)Nc2ccc(OCCN3CCOCC3)c3ccccc23)cc1 [doramapimod]
Method in brief: as §1

bafetinib = compound: Cc1ccc(NC(=O)c2ccc(CN3CC[C@H](N(C)C)C3)c(C(F)(F)F)c2)cc1Nc1nccc(-c2cncnc2)n1 [bafetinib]
Method in brief: as §1

[2] = compound: Cc1cccc(CC(=O)N2CCc3c2ccc(-c2cn(C)c4ncnc(N)c24)c3F)n1
Method in brief: as §1

nilotinib = compound: Cc1cn(-c2cc(NC(=O)c3ccc(C)c(Nc4nccc(-c5cccnc5)n4)c3)cc(C(F)(F)F)c2)cn1 [nilotinib]
Method in brief: as §1

[3] = compound: Cc1nc(Nc2n[nH]c3c2CN(C(=O)N[C@H](CN(C)C)c2ccccc2)C3(C)C)c2sccc2n1
Method in brief: as §1

dasatinib = compound: Cc1nc(Nc2ncc(C(=O)Nc3c(C)cccc3Cl)s2)cc(N2CCN(CCO)CC2)n1 [dasatinib]
Method in brief: as §1

[4] = compound: Cc1ncc(-c2ccnc(Nc3ccc(S(C)(=O)=O)cc3)n2)n1C(C)C
Method in brief: as §1

[5] = compound: Cn1cc(-c2ccc3c(c2)CCN3C(=O)Cc2cccc(C(F)(F)F)c2)c2c(N)ncnc21
Method in brief: as §1

quisinostat = compound: Cn1cc(CNCC2CCN(c3ncc(C(=O)NO)cn3)CC2)c2ccccc21 [quisinostat]
Method in brief: as §1

tipifarnib = compound: Cn1cncc1[C@@](N)(c1ccc(Cl)cc1)c1ccc2c(c1)c(-c1cccc(Cl)c1)cc(=O)n2C [tipifarnib]
Method in brief: as §1

[6] = compound: NC(=O)Nc1cc(-c2cccc(F)c2)sc1C(=O)N[C@H]1CCCNC1
Method in brief: as §1

[7] = compound: NC(=O)c1cnc(N[C@@H]2CCCC[C@@H]2N)nc1Nc1cccc(-n2nccn2)c1
Method in brief: as §1

[8] = compound: NC1(c2ccc(-c3nc4ccn5c(=O)[nH]nc5c4cc3-c3ccccc3)cc2)CCC1
Method in brief: as §1

Sequence of UniProt Q96KP4 (Q96KP4 whole entry, looked up): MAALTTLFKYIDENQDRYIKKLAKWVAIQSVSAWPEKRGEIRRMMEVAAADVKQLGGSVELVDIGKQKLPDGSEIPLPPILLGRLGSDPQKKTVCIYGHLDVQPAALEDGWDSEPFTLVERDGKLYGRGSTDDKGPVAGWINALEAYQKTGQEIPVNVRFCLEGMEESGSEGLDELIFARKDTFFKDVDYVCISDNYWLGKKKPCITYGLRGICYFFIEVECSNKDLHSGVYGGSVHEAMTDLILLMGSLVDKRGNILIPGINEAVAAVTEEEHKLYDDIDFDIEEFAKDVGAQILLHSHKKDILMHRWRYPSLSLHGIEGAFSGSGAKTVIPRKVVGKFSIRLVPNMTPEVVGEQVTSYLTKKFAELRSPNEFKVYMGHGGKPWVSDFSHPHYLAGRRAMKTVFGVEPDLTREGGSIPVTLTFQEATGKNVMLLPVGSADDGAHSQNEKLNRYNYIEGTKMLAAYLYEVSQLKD
Sequence of UniProt Q6PJW8 (Q6PJW8 whole entry, looked up): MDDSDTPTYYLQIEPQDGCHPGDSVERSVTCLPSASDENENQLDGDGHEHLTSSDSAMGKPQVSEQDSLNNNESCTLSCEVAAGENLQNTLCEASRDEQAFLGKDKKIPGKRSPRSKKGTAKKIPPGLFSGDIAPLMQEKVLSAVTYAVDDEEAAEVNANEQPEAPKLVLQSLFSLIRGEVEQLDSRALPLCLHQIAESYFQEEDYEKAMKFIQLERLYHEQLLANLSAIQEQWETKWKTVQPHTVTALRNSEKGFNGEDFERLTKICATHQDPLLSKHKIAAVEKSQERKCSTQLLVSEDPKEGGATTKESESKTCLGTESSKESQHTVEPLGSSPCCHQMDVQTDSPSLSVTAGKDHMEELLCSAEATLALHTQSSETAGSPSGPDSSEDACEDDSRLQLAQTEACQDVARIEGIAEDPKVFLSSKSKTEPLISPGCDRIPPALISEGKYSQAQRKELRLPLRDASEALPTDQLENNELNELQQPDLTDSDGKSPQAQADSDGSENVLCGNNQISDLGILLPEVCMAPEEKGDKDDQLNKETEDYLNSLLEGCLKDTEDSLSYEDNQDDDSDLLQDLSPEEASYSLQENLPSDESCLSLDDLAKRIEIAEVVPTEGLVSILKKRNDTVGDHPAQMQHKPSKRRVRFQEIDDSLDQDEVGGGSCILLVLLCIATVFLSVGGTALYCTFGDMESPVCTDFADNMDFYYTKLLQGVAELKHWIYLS
Sequence of UniProt P21964 (P21964 whole entry, looked up): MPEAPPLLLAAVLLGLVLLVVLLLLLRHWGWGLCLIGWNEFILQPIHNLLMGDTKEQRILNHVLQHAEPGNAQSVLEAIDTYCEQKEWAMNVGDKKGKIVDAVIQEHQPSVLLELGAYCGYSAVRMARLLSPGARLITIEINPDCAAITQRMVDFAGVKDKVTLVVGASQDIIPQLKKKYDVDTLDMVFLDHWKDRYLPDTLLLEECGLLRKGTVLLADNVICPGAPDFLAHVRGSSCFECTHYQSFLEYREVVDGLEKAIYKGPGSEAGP
Sequence of UniProt Q9Y485 (Q9Y485 whole entry, looked up): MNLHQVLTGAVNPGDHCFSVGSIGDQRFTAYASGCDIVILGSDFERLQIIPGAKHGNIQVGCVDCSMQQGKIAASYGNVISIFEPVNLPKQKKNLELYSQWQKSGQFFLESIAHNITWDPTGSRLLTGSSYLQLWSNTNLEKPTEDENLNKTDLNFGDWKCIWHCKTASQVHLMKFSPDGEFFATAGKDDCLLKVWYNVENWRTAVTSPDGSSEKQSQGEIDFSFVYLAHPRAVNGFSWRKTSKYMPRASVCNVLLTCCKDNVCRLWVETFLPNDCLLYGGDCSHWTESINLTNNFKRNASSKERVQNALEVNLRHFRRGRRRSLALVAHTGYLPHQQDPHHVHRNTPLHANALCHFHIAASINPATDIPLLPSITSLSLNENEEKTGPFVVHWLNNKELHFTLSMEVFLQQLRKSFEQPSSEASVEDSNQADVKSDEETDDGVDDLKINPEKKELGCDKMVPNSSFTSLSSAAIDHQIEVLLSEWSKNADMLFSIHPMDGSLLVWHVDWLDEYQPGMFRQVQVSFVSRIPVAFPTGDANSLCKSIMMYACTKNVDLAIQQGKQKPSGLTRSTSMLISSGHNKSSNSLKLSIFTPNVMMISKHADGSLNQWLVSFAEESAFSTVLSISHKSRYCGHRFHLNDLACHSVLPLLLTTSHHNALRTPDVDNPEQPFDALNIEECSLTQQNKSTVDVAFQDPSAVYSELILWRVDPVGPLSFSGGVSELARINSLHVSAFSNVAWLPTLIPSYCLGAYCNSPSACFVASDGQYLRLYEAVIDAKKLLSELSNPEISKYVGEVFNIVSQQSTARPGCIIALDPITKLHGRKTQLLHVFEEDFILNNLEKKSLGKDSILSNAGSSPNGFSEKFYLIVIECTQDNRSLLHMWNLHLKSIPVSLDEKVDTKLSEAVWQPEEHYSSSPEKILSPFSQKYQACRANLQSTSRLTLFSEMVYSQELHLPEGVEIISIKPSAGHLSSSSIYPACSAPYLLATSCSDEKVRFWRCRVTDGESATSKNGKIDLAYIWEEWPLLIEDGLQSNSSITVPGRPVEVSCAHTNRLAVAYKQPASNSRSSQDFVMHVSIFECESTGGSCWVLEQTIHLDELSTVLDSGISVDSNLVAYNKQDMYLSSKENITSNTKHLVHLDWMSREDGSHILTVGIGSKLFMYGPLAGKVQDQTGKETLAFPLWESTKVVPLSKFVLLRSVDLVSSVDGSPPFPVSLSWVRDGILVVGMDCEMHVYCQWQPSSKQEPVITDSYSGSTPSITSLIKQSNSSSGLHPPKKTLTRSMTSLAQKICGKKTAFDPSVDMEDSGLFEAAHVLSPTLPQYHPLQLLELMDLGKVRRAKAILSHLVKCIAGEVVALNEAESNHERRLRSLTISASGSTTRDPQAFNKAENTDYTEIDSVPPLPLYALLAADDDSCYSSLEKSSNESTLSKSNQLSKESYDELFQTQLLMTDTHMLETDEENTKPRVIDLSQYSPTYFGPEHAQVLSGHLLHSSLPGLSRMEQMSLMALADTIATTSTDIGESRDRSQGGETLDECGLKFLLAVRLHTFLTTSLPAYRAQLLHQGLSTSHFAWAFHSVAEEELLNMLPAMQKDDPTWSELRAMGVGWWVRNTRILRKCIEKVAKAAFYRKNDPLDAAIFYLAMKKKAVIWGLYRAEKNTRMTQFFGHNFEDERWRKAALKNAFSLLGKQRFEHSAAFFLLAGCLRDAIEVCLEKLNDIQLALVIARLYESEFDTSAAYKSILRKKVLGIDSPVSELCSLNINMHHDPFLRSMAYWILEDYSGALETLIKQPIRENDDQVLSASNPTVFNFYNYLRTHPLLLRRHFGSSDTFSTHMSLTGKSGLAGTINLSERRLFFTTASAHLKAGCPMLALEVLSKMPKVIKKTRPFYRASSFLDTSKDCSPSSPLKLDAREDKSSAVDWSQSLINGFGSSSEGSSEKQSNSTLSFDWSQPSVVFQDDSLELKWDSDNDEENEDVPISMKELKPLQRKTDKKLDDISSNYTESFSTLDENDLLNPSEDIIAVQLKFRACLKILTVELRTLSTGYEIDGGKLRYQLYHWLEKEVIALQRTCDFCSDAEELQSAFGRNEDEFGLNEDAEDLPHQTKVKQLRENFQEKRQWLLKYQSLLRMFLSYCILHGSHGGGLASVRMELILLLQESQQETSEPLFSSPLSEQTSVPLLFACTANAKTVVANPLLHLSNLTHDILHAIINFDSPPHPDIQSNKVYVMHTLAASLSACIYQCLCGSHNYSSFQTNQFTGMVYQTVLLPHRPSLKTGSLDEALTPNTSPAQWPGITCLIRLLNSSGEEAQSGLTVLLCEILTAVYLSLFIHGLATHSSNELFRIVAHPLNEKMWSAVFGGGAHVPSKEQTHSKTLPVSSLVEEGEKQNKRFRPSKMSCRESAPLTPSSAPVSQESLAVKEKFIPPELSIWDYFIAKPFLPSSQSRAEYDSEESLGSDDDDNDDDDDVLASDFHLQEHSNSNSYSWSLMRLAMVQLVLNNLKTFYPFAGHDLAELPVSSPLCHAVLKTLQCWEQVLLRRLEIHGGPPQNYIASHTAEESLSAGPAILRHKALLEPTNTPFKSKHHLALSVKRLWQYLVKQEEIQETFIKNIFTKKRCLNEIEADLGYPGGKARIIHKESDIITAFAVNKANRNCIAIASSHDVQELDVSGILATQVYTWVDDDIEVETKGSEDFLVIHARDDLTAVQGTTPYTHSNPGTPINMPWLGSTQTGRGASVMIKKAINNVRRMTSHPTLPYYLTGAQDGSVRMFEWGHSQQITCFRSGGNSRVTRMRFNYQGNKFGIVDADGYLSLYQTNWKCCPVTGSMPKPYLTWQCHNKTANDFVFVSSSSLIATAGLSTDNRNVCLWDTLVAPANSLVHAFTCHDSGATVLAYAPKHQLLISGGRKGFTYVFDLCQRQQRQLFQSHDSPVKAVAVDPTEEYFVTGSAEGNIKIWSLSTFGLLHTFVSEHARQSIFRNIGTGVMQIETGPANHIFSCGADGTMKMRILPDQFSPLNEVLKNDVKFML
Sequence of UniProt Q9BY43 (Q9BY43 whole entry, looked up): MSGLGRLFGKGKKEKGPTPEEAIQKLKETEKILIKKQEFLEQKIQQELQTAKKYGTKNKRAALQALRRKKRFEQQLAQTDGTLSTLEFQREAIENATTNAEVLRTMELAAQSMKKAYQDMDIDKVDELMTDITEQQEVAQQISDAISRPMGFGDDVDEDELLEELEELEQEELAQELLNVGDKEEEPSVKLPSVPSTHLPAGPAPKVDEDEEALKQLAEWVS
Sequence of UniProt Q9H2P9 (Q9H2P9 whole entry, looked up): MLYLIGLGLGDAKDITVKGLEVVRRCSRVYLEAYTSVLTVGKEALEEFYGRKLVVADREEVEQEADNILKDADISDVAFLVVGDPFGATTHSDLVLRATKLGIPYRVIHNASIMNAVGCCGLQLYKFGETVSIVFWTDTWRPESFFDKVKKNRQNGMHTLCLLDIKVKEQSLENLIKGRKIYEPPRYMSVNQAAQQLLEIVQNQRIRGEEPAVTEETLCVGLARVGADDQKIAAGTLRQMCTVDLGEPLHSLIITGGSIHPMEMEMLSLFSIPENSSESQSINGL

Row | Target | log2 fold change (lapatinib) | log2 fold change (pictilisib) | log2 fold change (crizotinib) | log2 fold change [1] | log2 fold change (duvelisib) | log2 fold change (gandotinib) | log2 fold change (tozasertib) | log2 fold change (doramapimod) | log2 fold change (bafetinib) | log2 fold change [2] | log2 fold change (nilotinib) | log2 fold change [3] | log2 fold change (dasatinib) | log2 fold change [4] | log2 fold change [5] | log2 fold change (quisinostat) | log2 fold change (tipifarnib) | log2 fold change [6] | log2 fold change [7] | log2 fold change [8]
1 | COASY isoform 2 (UniProt Q13057) | -0.01 | 0.021 | -0.084 | -0.072 | 0.004 | 0.009 | -0.022 | -0.007 | -0.043 | 0.029 | -0.043 | -0.015 | -0.071 | -0.023 | 0.069 | -0.078 | 0.012 | 0.041 | -0.023 | -0.046
2 | DLD (UniProt P09622) | -0.003 | 0.009 | -0.001 | -0.067 | -0.012 | 0.047 | -0.016 | -0.001 | 0.005 | 0.012 | 0.02 | 0.001 | 0.003 | 0.011 | -0.022 | -0.014 | 0.003 | -0.015 | -0.009 | 0.005
3 | CKAP5 (UniProt Q14008) | 0.001 | 0.013 | -0.017 | 0.004 | 0.001 | -0.053 | 0.01 | 0.011 | 0.005 | 0.015 | 0 | 0.002 | -0.024 | -0.005 | 0.026 | -0.03 | -0.028 | 0.021 | 0.01 | 0.006
4 | CNST (UniProt Q6PJW8) | 0.005 | 0 | 0.031 | -0.022 | -0.007 | 0.033 | 0.019 | 0.005 | 0.033 | 0.025 | 0.125 | 0.029 | 0.023 | -0.123 | 0 | -0.005 | 0.054 | -0.002 | 0 | 0.041
5 | CNDP2 (UniProt Q96KP4) | -0.021 | -0.017 | -0.008 | -0.255 (active) | 0.037 | 0.244 (active) | -0.062 | 0.001 | -0.002 | 0.212 | 0.039 | -0.023 | 0.017 | 0.051 | -0.05 | -0.074 | -0.008 | 0.004 | 0.013 | -0.003
6 | CTPS2 (UniProt Q9NRF8) | -0.025 | -0.018 | -0.004 | -0.032 | 0.016 | -0.002 | 0.009 | 0.021 | 0.077 | 0.003 | -0.005 | 0.006 | -0.035 | -0.002 | 0.01 | 0.029 | 0.003 | 0.001 | -0.003 | 0.012
7 | CHMP4A isoform 2 (UniProt Q9BY43) | 0.009 | 0.022 | -0.047 | -0.227 (active) | -0.001 | 0.182 | -0.01 | 0.054 | -0.036 | 0.18 | -0.026 | -0.021 | 0.039 | 0 | -0.011 | -0.145 | 0.017 | -0.029 | -0.02 | -0.009
8 | CWC22 (UniProt Q9HCG8) | 0.059 | -0.027 | -0.051 | 0.46 (active) | 0.011 | -0.207 | 0.072 | -0.019 | -0.088 | -0.109 | 0.043 | 0.017 | -0.015 | 0.002 | 0.02 | 0.015 | 0 | 0.011 | 0.023 | -0.011
9 | DPH5 isoform 5 (UniProt Q9H2P9) | 0.009 | 0.025 | 0.126 | -0.019 | 0.128 | 0.495 (active) | 0.005 | -0.024 | 0.143 | 0.101 | -0.01 | 0.289 | 0.418 (active) | 0.009 | 0.062 | 0.003 | 0.017 | -0.048 | -0.025 | 0.377 (active)
10 | DMXL1 (UniProt Q9Y485) | -0.003 | -0.014 | -0.021 | 0.001 | 0.007 | -0.028 | 0.002 | 0.039 | -0.01 | 0.026 | 0.03 | 0.006 | -0.017 | -0.005 | 0.025 | -0.009 | -0.015 | 0.01 | 0.014 | 0.034
11 | CHEK1 (UniProt O14757) | -0.008 | -0.003 | -0.021 | 0.174 | -0.009 | -0.014 | 0.017 | 0.04 | -0.025 | 0.015 | -0.011 | -0.158 | 0.02 | -0.048 | -0.007 | -0.032 | 0.016 | 0.242 (active) | 0.003 | -0.042
12 | CRABP2 (UniProt P29373) | -0.008 | -0.026 | -0.025 | 0.041 | -0.056 | 0.091 | 0.241 | 0.078 | 0.014 | -0.138 | -0.063 | -0.125 | 0.076 | -0.066 | 0.006 | -0.004 | 0.061 | -0.049 | -0.036 | -0.02
13 | COQ9 (UniProt O75208) | -0.033 | -0.021 | 0.014 | 0.055 | -0.052 | -0.12 | 0.02 | -0.055 | 0.032 | 0.019 | 0.021 | 0.03 | -0.021 | 0 | -0.007 | 0.036 | -0.016 | 0 | 0.002 | -0.018
14 | COMT (UniProt P21964) | -0.006 | -0.007 | 0.019 | -0.052 | -0.015 | -0.008 | -0.008 | 0.038 | 0.012 | 0.01 | -0.007 | -0.029 | -0.02 | -0.018 | 0.02 | -0.08 | 0.013 | 0.028 | 0.005 | 0.009
15 | CTNND1 isoform 3 (UniProt O60716) | -0.019 | -0.047 | -0.039 | -0.006 | 0.008 | -0.001 | 0.002 | 0.007 | -0.025 | 0.04 | -0.027 | -0.02 | 0.006 | -0.017 | 0.009 | -0.065 | -0.06 | 0.027 | 0.065 | -0.065
16 | CORO1A (UniProt P31146) | -0.018 | -0.058 | -0.008 | -0.069 | 0.038 | 0.037 | 0.089 | 0.009 | -0.028 | -0.001 | 0.003 | -0.012 | -0.146 | 0.022 | 0.034 | -0.028 | 0.032 | -0.015 | -0.017 | -0.026

From the supplement of paper PMC10849652
